Sampled rows, rich in hits. Any-hit rate of the full collection: about 5.7%.
PI5P4K alpha inh – blocks human PI5P4K alpha kinase activity; PI5P4Kalpha enzyme, ADP-Glo luminescence, 60 min; hits give low values; hit rate 1.2% among 330,000; P48426; max response, %; active = max response of -50% or lower; inconclusive = between -30% and -50%; inactive = -30% or higher; note: value at the top dose of about 77 µM; % is set by controls: 0 for no effect and ±100 for the full control effect
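Single end-point luminescence (ADP-Glo) quantified ADP from PI5P4Kalpha turnover; ATP 5 microM final, 1 h at RT, 0.1% CHAPS and 0.28 mM EGTA in HEPES pH 7.4.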
L3MBTL1 inh – inhibitors of human L3MBTL1; AlphaScreen L3MBTL1–H3K9me1 peptide binding; Potency, µM (highest dose often 57.1 µM), for inactives: at the highest dose activity, negative = inhibition, most hits filed as inhibitors; hit rate 0.66% among 230,000; AID 485360; note: potency is the fitted concentration of half-maximal effect; % is set by controls: 0 for no effect and ±100 for the full control effect; nearly all actives have a fitted effect of over 60% in size
Target sequence (Q9Y468 whole entry, looked up): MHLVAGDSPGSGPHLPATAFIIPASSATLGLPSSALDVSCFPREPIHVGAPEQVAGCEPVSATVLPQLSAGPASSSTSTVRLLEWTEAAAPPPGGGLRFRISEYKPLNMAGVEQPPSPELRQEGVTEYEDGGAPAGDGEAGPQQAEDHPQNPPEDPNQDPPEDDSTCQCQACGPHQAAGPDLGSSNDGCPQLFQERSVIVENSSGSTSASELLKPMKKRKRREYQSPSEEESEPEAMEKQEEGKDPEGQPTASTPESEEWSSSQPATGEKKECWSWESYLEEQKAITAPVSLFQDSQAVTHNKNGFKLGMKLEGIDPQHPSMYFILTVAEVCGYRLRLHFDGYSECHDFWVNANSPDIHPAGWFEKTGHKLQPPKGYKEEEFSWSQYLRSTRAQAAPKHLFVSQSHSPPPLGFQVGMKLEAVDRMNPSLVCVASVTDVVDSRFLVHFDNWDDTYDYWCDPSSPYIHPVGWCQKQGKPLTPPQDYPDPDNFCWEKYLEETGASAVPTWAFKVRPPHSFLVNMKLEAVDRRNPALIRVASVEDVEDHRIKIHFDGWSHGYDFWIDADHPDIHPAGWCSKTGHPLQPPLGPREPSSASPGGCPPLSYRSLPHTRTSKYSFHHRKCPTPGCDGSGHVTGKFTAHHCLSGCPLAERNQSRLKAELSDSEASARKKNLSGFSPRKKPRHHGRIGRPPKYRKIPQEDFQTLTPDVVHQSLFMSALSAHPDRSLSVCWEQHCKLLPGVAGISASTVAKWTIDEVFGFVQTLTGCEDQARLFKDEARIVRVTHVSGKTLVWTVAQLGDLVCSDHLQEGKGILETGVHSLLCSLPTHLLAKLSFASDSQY
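Displacement of a biotinylated histone H3(1-15) peptide monomethylated at Lys9 (75 nM) from L3MBTL1 (50 nM) was measured by AlphaScreen after a 30 min room-temperature compound incubation; cefsulodin titration served as intraplate control.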
HP1b chromo inh – HP1-beta chromodomain-methylated histone interaction inhibition. Potency, µM (highest dose often 114 µM), for inactives: at the top dose activity change, negative = inhibition, hits mostly inhibitors. hit rate 0.56% among 390,000. AlphaScreen HP1-beta / biotin-H3K9me3 peptide binding. P83916. AID 540317; note: potency is the fitted concentration of half-maximal effect; nearly all actives have a fitted effect of over 70% in size
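HP1-beta protein (50 nM final) preincubated 30 min at room temperature with biotinylated H3(1-18)K9me3 peptide (50 nM) in PBS pH 7.4, 0.01% Tween-20, then compound added for 30 min. AlphaScreen streptavidin donor/nickel chelate acceptor beads (10 ug/mL final), 30 min dark, luminescence read.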
BAZ2B block – inhibitors of human BAZ2B bromodomain. Q9UIF8. AlphaScreen BAZ2B-H3K14Ac peptide displacement. Potency, µM (series often up to 114 µM), for inactives: top-dose activity change, negative = inhibition, hits mostly inhibitors. hit rate 4.4% among 360,000. AID 504333; note: potency is the fitted concentration of half-maximal effect; % is set by controls: 0 for no effect and ±100 for the full control effect; nearly all actives have a fitted effect of over 60% in size
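In this displacement format the biotinylated H3(5-23) peptide acetylated at Lys14 serves as ligand at 50 nM, with BAZ2B at 50 nM in PBS pH 7.4 containing 0.01% Tween-20. Donor and acceptor beads are 10 ug/mL final.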
JMJD2A Tudor – JMJD2A Tudor domain (human) inhibition; AlphaScreen JMJD2A-Tudor / H3K4me3 peptide binding; Potency, µM (series often up to 114 µM), for inactives: at the highest dose activity change, negative = inhibition, usual class: inhibitors; hit rate 4.4% among 390,000; AID 504339; note: potency is the fitted concentration of half-maximal effect; % is set by controls: 0 for no effect and ±100 for the full control effect; nearly all actives have a fitted effect of over 50% in size
KDM4E inh – JMJD2E (human) inhibition. JMJD2E catalytic domain, FDH-coupled NADH fluorescence (FDH is formaldehyde dehydrogenase). Potency, µM (doses to about 57.1 µM), without a hit: at the top dose activity change, negative = inhibition, hits mostly inhibitors. hit rate 1.6% among 230,000; active = well fitted inhibition curve with a large enough effect, not every such curve was filed as active; inconclusive = small, poorly fitted or top-dose-only effect, or another doubt; inactive = no such curve, though single readings can be large or run the other way;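 note: potency is the fitted concentration of half-maximal effect; 0% = wells with enzyme and -100% = buffer wells without enzyme; nearly all actives have a fitted effect of over 50% in size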
Starred values were filed as active, the others as inactive; ? = inconclusive; nt = no result shown; ! = a repeat was not active; [ ] = dose if it differs, or a comment. Unless noted, calls come from the whole dose curve; as a rule, active = well fitted inhibition curve with a large enough effect; inconclusive = small, poorly fitted or top-dose-only effect; inactive = no such curve, though single readings can be large or run the other way.

SMILES | PI5P4K alpha inh | L3MBTL1 inh | HP1b chromo inh | BAZ2B block | JMJD2A Tudor | KDM4E inh
CCOC(=O)c1c(NC(=O)CSc2cn(CCNC(=O)c3ccccc3OC)c3ccccc23)sc2c1CCCC2 | nt | nt | 27% | -33% | -21% | nt
COC(=O)C/C=C/[C@@H](C)[C@@H](Cc1ccccc1Br)OC | nt | nt | nt | nt | nt | 1%
Nc1cc2c([N+](=O)[O-])cccc2o1 | -25 | -4% | -24% | 56µM* | -22% | -1%
CCc1ccccc1NC(=O)CSc1ncccc1C(=O)O | nt | nt | 36% | -7% | -14% | nt
O=C(NCc1ccco1)/C(=C\C=C\c1ccccc1)NC(=O)c1ccccc1Br | 2 | -1% | -23% | -36% | ? | ?
O=C(Nc1nccs1)c1ccc2ccccc2c1 | 0 | 4% | 39% | ? | -22% | nt
CN(C)c1ccc(CNc2nc(-c3ccco3)nn2S(=O)(=O)c2ccc3ccccc3c2)cc1 | nt | nt | ? | 8.9µM* | 8.9µM* | nt
Cc1c(Br)cc(F)c([S+](=O)([O-])N2CCN([S+](=O)([O-])c3ccc4c(c3)OCCO4)CC2)c1F | nt | nt | nt | nt | -25% | nt
FC(F)(F)c1ccccc1Nc1nccs1 | -2 | -1% | 57% | -2% | 50µM* | -1%
CCOC(=O)c1[nH]cnc1C(=O)Nc1ccccn1 | nt | -8% | 28% | 79µM* | -88% | 2%
Oc1cc(O)c2c(c1)O[C@H](c1ccc(O)c(O)c1)[C@H](O)C2 | -2 | -26% | 18% | ? | -17% | 11µM*!
CCC1=NN(C(=O)c2ccccc2O)C(O)(c2ccccc2)C1 (configuration not stated) | 3 | ? | 13% | 50µM* | 7.1µM* | nt
CCn1c(=O)c2cc(C(=O)NCc3cc(OC)ccc3OC)sc2c2ccccc21 | nt | nt | 46% | -19% | -22% | nt
O=C(Nc1ccc2nc(SCCOc3ccccc3Cl)sc2c1)c1cccs1 | nt | nt | 58% | -16% | 3% | nt
Cc1[nH]n(C(N)=S)c(=O)c1N=Nc1ccc2ccccc2c1 | -30 | -20% | ? | 25µM* | 45µM* | 4%
COc1ccc(C2C=C(c3ccc(C)c(C)c3)Nc3ncnn32)c(OC)c1OC (configuration not stated) | -6 | 1% | 47% | -24% | -27% | ?
COCCCn1c(Cc2csc(Nc3cccc(Cl)c3)n2)nnc1SCC(=O)OC | nt | ? | -7% | ? | 56µM* | -5%
COC(=O)C1=C2SC(C)C(=O)N2C(N)=C(C#N)C1c1cc(OC)c(OC)c(OC)c1 (configuration not stated) | ? | -2% | 33% | -7% | 0% | -28%
Cc1cc(Br)cc2c1N(Cc1ccccc1OC(C)C)C(=O)C2=O | nt | nt | ? | 6.3µM* | 18µM* | nt
CCCCOc1ccc(CNC(=O)c2cnc3sc(N4CCC(C)CC4)nn3c2=O)cc1 | nt | nt | 52% | 23% | -14% | nt
CC(=O)Nc1ccc(S(=O)(=O)NNc2ccc([N+](=O)[O-])cc2)cc1 | -3 | -3% | ? | 50µM* | 6.3µM* | nt
CCOc1ccc(Cl)cc1-c1cc(C(=O)Nc2ccc(OC)nc2)[nH]n1 | -5 | nt | nt | nt | nt | nt
C=CCn1c(-c2csc3ccccc23)n[nH]c1=S | nt | nt | -8% | -5% | 18µM* | -14%
CCC1=NN2C(=N)/C(=C\c3cccn3-c3ccc(Cl)cc3)C(=O)N=C2S1 | -6 | nt | -4% | ? | -36% | -3%
COc1cc(-c2nnc(SCC(=O)Nc3ccc(F)c(Cl)c3)o2)cc(OC)c1OC | nt | nt | 26% | -1% | -10% | nt
SMILES | PI5P4K alpha inh | L3MBTL1 inh | HP1b chromo inh | BAZ2B block | JMJD2A Tudor | KDM4E inh
CCOc1ccc(NC(=O)Cn2c(=O)n(CC3CCC(C(=O)NCCc4ccccc4)CC3)c(=O)c3ccccc32)cc1 (configuration not stated) | nt | nt | 4% | 1% | -21% | nt
CC/C(=N\Nc1ccc([N+](=O)[O-])cc1[N+](=O)[O-])c1ccc(O)cc1 | 4 | nt | -9% | 11µM* | -30% | nt
Cn1nnnc1Sc1ncnc2scc(-c3ccc(-c4ccccc4)cc3)c12 | nt | -3% | 50% | nt | -15% | nt
COc1cc(OC)c2ccc(=O)oc2c1C(CCN1CCOCC1)c1ccc2c(c1)OCO2 (configuration not stated) | 0 | 5% | 25% | nt | ? | nt
CNC(=O)COC(=O)c1c2c(nc3ccccc13)CCC2 | ? | ? | 11% | 50µM* | ? | ?
CN1C/C(=C\c2ccc(N3CCOCC3)cc2)C(=O)/C(=C/c2ccc(N3CCOCC3)cc2)C1 | -6 | 6% | ? | 50µM* | ? | -16%
CCOc1ccc(CNS(=O)(=O)c2c(C(=O)N3CCC(C)CC3)c(C)n(C)c2C)cc1OC | nt | nt | 6% | -21% | -16% | nt
COc1cc(NC(=O)CN2C(=O)C(c3ccc(C)cc3)=NC23CCCCC3)cc(OC)c1 | nt | nt | 25% | -18% | -19% | nt
COc1ccc(/C=N/NC(=O)c2ccccc2)cc1CN1CCN(c2ccc(F)cc2)CC1 | -12 | 7% | 1% | -5% | -16% | 12%
COc1ccc(CN2CCN(C(=O)c3ccc(-c4ccccc4)cc3)CC2)c(OC)c1OC | 0 | nt | 9% | ? | -33% | -3%
CC(=O)C1=C(O)C(=O)N(CCC(=O)O)C1c1ccccc1Cl (configuration not stated) | nt | nt | -2% | ? | 22µM* | -11%
COc1cc(C(=O)O)nc2ccc([N+](=O)[O-])cc12 | 1 | 39% | 23% | 50µM* | -17%[11.4 µM] | -18%
Cc1cc(NCCCCCCCNc2cc(C)nc3cc([N+](=O)[O-])ccc23)c2ccc([N+](=O)[O-])cc2n1 | -61* | nt | 71µM* | nt | 56µM* | nt
[S-]c1nnc(-c2ccc(Br)cc2)n1-c1ccccc1.[Zn+2] | -5 | 5%[2.29 µM] | 21% | 79µM* | 50µM* | nt
Cc1ccc(S(=O)(=O)N2CCCc3cc(NC(=O)c4ccc(C(F)(F)F)cc4)ccc32)cc1 | nt | nt | 22% | -10% | -13% | nt
COC(=O)c1ccccc1NC(=O)COC(=O)c1ccco1 | -28 | ? | 6% | 50µM* | ? | ?
COc1cc(C2CC(=O)Nc3c2c(C)nn3-c2nncc(-c3ccccc3)n2)cc(OC)c1OC (configuration not stated) | nt | nt | 19% | -14% | -30% | nt
Cc1cccc(-c2oc(C)c(C)[n+]2[O-])c1 | nt | nt | 2% | -4% | 45µM* | 16%
CC(=O)Nc1ccc(NC(=O)CSc2nccn2Cc2ccc(Cl)cc2)cc1 | 5 | nt | 9% | ? | -26% | nt
